DAX1 inh-1 – blocks DAX1 repression of SF-1 activated StAR promoter. AID 652010. HEK293T StAR-luciferase reporter, SF-1/DAX-1 repression relief. inhibition, % at 6.8 µM. actives 1.1% (n = 370,000);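 active = inhibition above the mean over all tested compounds plus 3 SD, cut at about 3.6% in these data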;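 also: 0% = DAX-1 cells with DMSO and 100% = cells lacking DAX-1 with DMSO; higher inhibition means more luminescence from relief of DAX-1 repression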
SMARCA2 activ – SMARCA2 function activation, primary screen; MG213 cells, MMTV-luciferase reporter, dexamethasone, overnight; activation, % at 9.1 µM; actives 1% (n = 370,000); AID 652017; in the data active = activation above about 7.8%;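 also: 0% = vehicle wells and 100% = reference activator wells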
hgDAF-12 ag – activates the H. glycines DAF-12 receptor ligand-binding domain; HEK293 GAL4-hgDAF12 UAS-luciferase reporter, agonist luminescence; normalized to butyrate control; activation, % at 6.8 µM; actives 1.8% (n = 370,000); AID 687014;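 active = activation above a cutoff set at the mean of all screened compounds plus 3 SD, cut at about 10% in these data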;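 also: 0% = DMSO wells and 100% = sodium butyrate wells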
hcDAF12 agonist – H. contortus DAF-12 activation, primary screen | actives 1.4% (n = 370,000) | HEK293 hcDAF-12 lit1-tk-luc reporter, luminescence; 0% DMSO, 100% Δ7-dafachronic acid | AID 652067 | activation, % at 6.8 µM;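 active = activation above the mean of all tested compounds plus 3 SD, cut at about 5.5% in these data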;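 also: 100% = response to 3 µM Δ7-dafachronic acid high control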
ssDAF12 agonist – S. stercoralis DAF-12 activation, primary screen. HEK293 ssDAF-12/GRIP1 lit1-tk-luc reporter, luminescence; % of 3 µM dafachronic acid response. activation, % at 6.8 µM. actives 1% (n = 370,000). AID 652126;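 active = activation above the mean over all tested compounds plus 3 SD, cut at about 0.9% in these data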;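 also: 0% = DMSO-only wells and 100% = 3 µM delta7-dafachronic acid wells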
DAX1 inh-2 – NR0B1 (DAX1) inhibition | P51843 | HEK293 Gal4-DAX1 luciferase reporter, luminescence | inhibition, % at 6.75 µM | actives 0.99% (n = 340,000);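 active = inhibition above the mean over all tested compounds plus 3 SD, cut at about 4.2% in these data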;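 also: 0% = DAX1-transfected cells with DMSO and 100% = empty-vector control cells with DMSO; inhibition shows as a rise in luminescence from relieved DAX1 repression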
Target sequence (P51843 207-470 limits assumed): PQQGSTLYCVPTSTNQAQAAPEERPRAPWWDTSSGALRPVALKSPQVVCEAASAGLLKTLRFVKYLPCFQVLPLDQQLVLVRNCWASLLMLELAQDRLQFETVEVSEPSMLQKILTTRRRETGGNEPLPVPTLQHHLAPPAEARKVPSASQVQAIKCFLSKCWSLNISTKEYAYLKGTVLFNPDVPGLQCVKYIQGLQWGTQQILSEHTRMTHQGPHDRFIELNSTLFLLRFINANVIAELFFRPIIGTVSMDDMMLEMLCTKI
An asterisk follows results filed as active; · = no result given. Shown are actives, neighbours in structure and some others; about 4.8% of the full set was active somewhere.

SMILES	DAX1 inh-1	SMARCA2 activ	hgDAF-12 ag	hcDAF12 agonist	ssDAF12 agonist	DAX1 inh-2
O=C(Nc1ccccc1O)c1nc(Cl)ccc1Cl	0	1	0	5.9*	2.5*	2
Cc1c(NC(=O)C2CCCN(S(=O)(=O)c3ccc(Br)s3)C2)c(=O)n(-c2ccccc2)n1C (stereo not drawn)	-1	-2	-2	-2	-1	·
COCCNC(=O)C(=O)NNS(=O)(=O)c1ccc(Cl)cc1	0	1	-1	0	-2	4.5*
Cn1cnc2ccc([N+](=O)[O-])cc2c1=O	0	2	0	1	0	1
O=C(NCCSc1c[nH]c2ccccc12)c1ccco1	1	1	5	5.9*	0	0
Oc1cc(O)cc(C=Cc2ccc(O)c(O)c2)c1	4.3*	-2	10	4	0	·
CCOC(=O)N1CCN(C(=O)C2CCN(C(=O)c3ccc(C(C)(C)C)cc3)CC2)CC1	0	-3	-2	1	0	4.4*
CCOc1cc(/C=N/NC(=O)C(C)Sc2ccccc2)ccc1O (stereo not drawn)	-2	1	1	-2	-1	1
CCOC(=O)c1c(CSC(=N)N)n(-c2ccccc2)c2cc(Br)c(OC(C)=O)cc12	1	-1	-1	-1	-1	4.3*
CCOc1ccc(CNC2CCCc3ccccc32)cc1 (stereo not drawn)	0	-2	0	-3	-1	9.1*
Cn1c2c(c(=O)n3ncnc13)CCCC2	0	-4	0	1	-1	2
CCSc1nc2ccc(OC)cc2cc1C#N	0	1	2	1	-1	1
CC(=O)c1c(C(=O)O)c2ccccc2[nH]c1=O	0	-4	-1	0	-1	4.8*
O=C(Nc1ccc(F)c(Cl)c1)c1ccc2nc([C@@H]3O[C@H](CO)[C@H](O)[C@H](O)[C@H]3O)[nH]c2c1	2	0	4	1	-2	·
O=C(NCCOc1ccccc1)C1CCCCC1	4.1*	0	6	1	-1	1
Cc1cn(CCC(=O)Nc2ccccc2N2CCOCC2)c2ccccc12	0	-1	6	6.0*	0	6.8*
COCCCNC(=O)c1cc2c(-c3ccc(Cl)cc3)nn(C)c2s1	0	-1	0	4	0	1
N#C/C(=C\N1CCOCC1)C(N)=O	0	7	-2	0	0	·
Cc1[nH]nc(N)c1N=Nc1ccc(Br)cc1	1	3	6	1	-1	·
O=c1c(O)c(-c2ccc(O)c(O)c2)oc2cc(O)cc(O)c12	1	-1	12*	-2	-1	2
NC(=O)c1ccc(Cn2c(C(=O)c3ccc(Cl)cc3)c3ccccc3[n+]2[O-])cc1	0	0	1	5.7*	0	0
Cc1c(CBr)[n+](=O)c2c(n1[O-])C(Br)CCC2Br (stereo not drawn)	-1	3	-1	2	1.4*	1
CC1CCN(c2c(NCc3ccc(C(=O)N4c5ccccc5CC4C)cc3)c(=O)c2=O)CC1 (stereo not drawn)	-2	-2	-1	1	1.1*	-1
O=C(NCc1cccnc1)O[C@H]1CC[C@@]23CCCN2C(=O)CCC[C@H]3C1	·	·	-1	0	-1	·
C=CCn1c(=O)c2ccccc2n2c(SCC(C)=O)nnc12	0	-3	0	-1	-1	0
SMILES	DAX1 inh-1	SMARCA2 activ	hgDAF-12 ag	hcDAF12 agonist	ssDAF12 agonist	DAX1 inh-2
O=[N+]([O-])c1ccc(O)c(/C=N/n2cnnc2)c1	1	-4	0	-1	-1	5.1*
Nc1ccc(S(N)(=O)=O)cc1N	3	5	13*	4	1	7.3*
NS(=O)(=O)c1ccc(NC(=O)CCCCCN2C(=O)c3ccccc3C2=O)cc1	-2	0	-2	0	0	0
COc1ccc(/C=N/NC(=O)c2ccc(Br)cc2)c(OC)c1	0	3	2	0	-1	0
CN(C)S(=O)(=O)c1ccc(NC(=O)c2ccccn2)cc1	3	4	13*	2	0	2
O=c1[nH][nH]c2c1C(C1CCCCC1)OC(C1CCCCC1)C2 (stereo not drawn)	0	-3	-4	-1	-1	·
CC(SC(=S)N(C)Cc1cccs1)C(=O)O (stereo not drawn)	0	-2	1	-1	0	2
Cc1cccc(Nc2nc(Cl)ncc2F)c1C	0	0	1	-1	0	0
O=C(O)c1ccc(-c2nnc(-c3ccc([N+](=O)[O-])cc3)o2)cc1	0	0	1	0	-1	0
COCCNc1nc2ccccc2n2cnnc12	0	1	-1	-1	-1	4.3*
C(=C\c1ccccc1)/CNCC1CCCO1 (stereo not drawn)	0	-2	7	3	1.6*	0
Cc1cc(C(=O)Nc2sc3c(c2C#N)CCCC3)no1	3	1	12*	5	0	3
COc1ccc(C(=O)Nc2ccccc2C(=O)Nc2cc(C)ccn2)cc1	1	1	5	3	-2	1
O=C(CCc1nc2ccccc2s1)NC1CCOC1=O (stereo not drawn)	0	3	-2	1	-1	1
NC(=O)c1ccccc1-c1noc(-c2ccccc2F)n1	·	·	9	0	-1	·
O=C(Nc1ccc2c(c1)CCC2)c1c(F)cccc1Cl	2	6	10	3	0	1
O=c1c2ccccc2sn1-c1ccc(S(=O)(=O)N2CCCCC2)cc1	0	-1	2	0	1.1*	-1
CS(=O)(=O)N(CC(=O)Nc1ccccc1-c1ccccc1)c1ccccc1	0	-5	-1	0	-1	0
O=C(NC1CCCCC1)N1CCc2ccccc2C1	2	7	13*	2	-1	1
COCCNc1oc(/C=C/c2ccccc2)nc1C#N	1	1	10	4	1	4
Cc1ccc(C(=O)COC(=O)CNC(=O)c2ccccc2)s1	0	-1	0	0	-1	0
COc1ccc(S(=O)(=O)Nc2ccc3cn[nH]c3c2)cc1C	0	-3	-2	2	0.9*	-1
CCOc1ccc(-n2c(=O)c3sccc3n(Cc3cccc([N+](=O)[O-])c3)c2=O)cc1	0	-4	-1	0	-1	2

Compound activity from PubChem BioAssay.
